Screening data (PubChem)
Mdm2-MdmX inh – inhibitors of human Mdm2-MdmX association, primary screen, cell-based, luminescence, split luciferase, SaOS-2, uHTS; inhibition, % at 8 µM; Protein Mdm4 (Homo sapiens) + E3 ubiquitin-protein ligase Mdm2 (Homo sapiens), …; AID 485346, 2010; SaOS-2 split-luciferase Mdm2/MdmX complementation; 330,000 tested, 3% active;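 active = inhibition of at least 50% at 8 µM in the primary screen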
Target sequence (O15151 whole entry, looked up): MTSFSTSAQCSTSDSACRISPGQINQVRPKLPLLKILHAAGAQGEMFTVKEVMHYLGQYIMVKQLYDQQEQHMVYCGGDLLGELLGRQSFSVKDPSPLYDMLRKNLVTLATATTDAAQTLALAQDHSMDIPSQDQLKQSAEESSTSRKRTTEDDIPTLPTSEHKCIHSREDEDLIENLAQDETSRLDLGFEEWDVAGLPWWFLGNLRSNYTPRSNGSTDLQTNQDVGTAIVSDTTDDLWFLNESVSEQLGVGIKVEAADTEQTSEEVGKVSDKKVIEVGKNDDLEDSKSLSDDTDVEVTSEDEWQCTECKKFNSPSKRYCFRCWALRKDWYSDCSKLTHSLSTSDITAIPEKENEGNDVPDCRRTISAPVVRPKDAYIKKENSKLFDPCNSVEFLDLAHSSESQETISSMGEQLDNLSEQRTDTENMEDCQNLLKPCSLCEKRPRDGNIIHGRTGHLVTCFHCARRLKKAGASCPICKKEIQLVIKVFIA
Target sequence (Q00987 whole entry, looked up): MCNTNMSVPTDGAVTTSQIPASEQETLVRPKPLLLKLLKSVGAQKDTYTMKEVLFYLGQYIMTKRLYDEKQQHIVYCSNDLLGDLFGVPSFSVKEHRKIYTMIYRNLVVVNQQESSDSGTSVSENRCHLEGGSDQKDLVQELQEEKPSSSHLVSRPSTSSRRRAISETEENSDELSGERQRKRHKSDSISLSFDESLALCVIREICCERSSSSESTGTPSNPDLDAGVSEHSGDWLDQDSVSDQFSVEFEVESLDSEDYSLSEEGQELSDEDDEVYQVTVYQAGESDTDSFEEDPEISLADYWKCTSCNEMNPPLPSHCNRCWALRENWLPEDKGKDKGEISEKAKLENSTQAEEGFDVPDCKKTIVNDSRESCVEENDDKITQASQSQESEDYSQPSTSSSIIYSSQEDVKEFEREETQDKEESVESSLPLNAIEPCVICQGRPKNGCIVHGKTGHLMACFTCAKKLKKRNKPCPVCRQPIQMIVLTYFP
Jurkat NFkB inh – inhibitors of induced NF-kB luciferase reporter, primary screen, TCR NF-kB activation inhibitor project, cell-based, luminescence, uHTS. 330,000 tested, 0.53% active. inhibition, % at 4 µM. Jurkat, PMA/ionomycin-induced NF-kB luciferase reporter; in the data active = inhibition above about 50%
697 NFkB inh – inhibitors of PMA/ionomycin-induced NF-kB reporter, 697 cells, primary screen, B-cell NF-kB inhibitor project, cell-based, luminescence, uHTS; 697 B-cell NF-kB luciferase reporter, 16 h; inhibition, % at 4 µM; 330,000 tested, 0.33% active; in the data active = inhibition above about 35%
A1 inh – caspase 3/7 activation in MEF A1-2A-BIM cells, primary screen, A1 inhibitor project, cell-based, luminescence, HTS | Caspase-Glo 3/7 luminescence, 3 h; percent of clofoctol response, vehicle zero | caspase activation, % (no concentration beside the values) | 330,000 tested, 0.066% active | AID 2462, 2010;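 active = over half of replicate activation scores above 10%, or exactly half above 10 with the replicate mean above 10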
Beta cell apopt – inhibitors of cytokine-induced beta cell apoptosis, primary screen, luminescence; INS-1E cytokine-induced death, ATP luminescence, 48 h; percent of positive-control rescue, neutral wells zero; protection from apoptosis, % (concentration not given with the values); 300,000 tested, 0.8% active;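 active = Every replicate reaches about 75%, or at least half do and their mean reaches it too, limit read from the data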;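 note: 0% = cytokine-treated negative control wells and 100% = positive control rescue; higher means more ATP so stronger rescue from cytokine killing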
NTR1 ag – agonists of human NTR1, primary screen, imaging, U2OS cells, beta-arrestin-GFP, high content. Neurotensin receptor type 1 (Homo sapiens), P30989. NTR1-U2OS beta-arrestin-GFP spot imaging, agonist mode. activation, % at 20 µM. 330,000 tested, 0.17% active. AID 493036, 2011;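 active = activation at or above 40% of the spot to cytoplasm intensity ratio, with at least 20 cells analyzed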;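 note: 0% = DMSO without peptide and 100% = 100 nM NTR1 peptide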
Active calls of the source: *; ? = inconclusive; . = no result shown. Compounds with a hit are over-represented: about 3.8% of the library has one in this group of screens.

SMILES | Mdm2-MdmX inh | Jurkat NFkB inh | 697 NFkB inh | A1 inh | Beta cell apopt | NTR1 ag
Cc1cc(C)nc(OC(=O)c2ccc(Cl)cc2Cl)n1 | 9.0 | -22.3 | -26.4 | 0.0 | 85.1* | 1.8
Cc1ccc(C(=O)COC(=O)c2ccc3c(c2)C(=O)N(c2cccc4ncccc24)C3=O)cc1 | 1.3 | -10.3 | -6.8 | 6.4* | 4.7 | 3.9
CC(C)(C)c1cnnn1-c1ccc(/C=N/Nc2ccc([N+](=O)[O-])cc2)cc1 | 45.8 | -17.7 | -10.2 | 0.2 | 97.3* | 2.0
O=C(O)COc1ccccc1/C=C1\C(=O)Nc2ccc(Br)cc21 | 9.3 | 2.9 | 1.9 | 5.3* | -2.9 | -1.1
NNc1ncnc2scc(-c3ccc(Cl)cc3)c12 | -2.4 | -3.9 | -4.7 | 0.3 | 94.2* | 0.0
Cc1cccc(Oc2ccccc2NC(=O)C2=COCCO2)c1 | 26.6 | -2.6 | -0.1 | -0.6 | 0.3 | -2.0
CCOC(=O)c1ccc(S(=O)(=O)N2CCN(C/C=C/c3ccccc3)CC2)cc1 | 20.3 | 19.2 | 4.5 | -0.5 | -0.1 | 0.9
CN(C)c1ccc(-c2nn3c(-c4cccnc4)nnc3s2)cc1 | 44.5 | -8.3 | 19.2 | 0.5 | 2.7 | 5.7
COc1ccc(NC(=O)CN(C)C(=O)/C=C/c2ccc(S(=O)(=O)N3CCCCCC3)cc2)cc1 | 26.6 | -4.2 | 18.2 | ? | 75.1* | 0.5
CCOc1cc2c(cc1/C=C/c1noc(C)c1[N+](=O)[O-])OC(C)C2 (stereo not given) | 27.7 | 2.4 | 16.0 | 1.6 | 4.8 | 5.2
CN(C)CCNc1ncnc2oc(-c3ccccc3)c(-c3ccccc3)c12 | 45.6 | -2.0 | 1.8 | 0.5 | 5.4 | -0.7
CC1([N+](=O)[O-])COC2(OC1)C(=O)Nc1ccccc12 (stereo not given) | 19.1 | -12.5 | 12.0 | 0.0 | -3.3 | -1.4
Cc1ccc(C(C)C)c(OCc2ccc(C(=O)N/N=C/c3cccc(O)c3O)cc2)c1 | . | . | . | 0.1 | 90.5* | .
CCCCC[n+]1ccn(C2=C([O-])c3ccccc3C(=O)/C2=N\S(=O)(=O)c2ccccc2)c1 | 18.4 | -1.7 | 23.6 | 2.2 | 90.2* | 1.6
CCOc1ccc(C(=O)c2cc([N+](=O)[O-])ccc2N2CCOCC2)cc1 | . | . | . | 1.5 | 79.1* | .
Cc1cccc(Nc2nc3c(S(=O)(=O)c4ccccc4)nnn3c3ccccc23)c1 | 33.7 | -4.6 | -0.3 | 7.4* | 8.9 | 2.8
CSc1ccc(S(=O)(=O)NCC(=O)OCC(=O)N2CCC(C)CC2)cc1[N+](=O)[O-] | 9.7 | -2.9 | 20.4 | 1.6 | 2.1 | 3.4
O=c1c2ccccc2nc(COc2ccccc2)n1/N=C/c1cc([N+](=O)[O-])ccc1O | 24.8 | 5.5 | -54.7 | -4.3 | 79.1* | 8.4
Nc1ccc(-c2nc3cc(N)ccc3o2)cc1 | -98.9 | -104.2 | -134.2 | -6.0 | -1.8 | 1.2
Cc1ccc(CNC(=O)CN(C)C2=NS(=O)(=O)c3ccccc32)cc1 | 2.5 | 11.5 | -15.6 | -0.2 | -7.8 | 1.9
Cc1ccc(NS(=O)(=O)c2cc(Br)cnc2N)c(Cl)c1 | 4.9 | 8.7 | -20.3 | 0.7 | 1.1 | 0.6
Cc1cc(C)n(Cc2ccc(NC(=O)c3ccc(COc4ccccc4Br)cc3)cc2)n1 | 36.2 | 18.6 | -47.1 | -0.1 | 78.3* | 2.8
Cc1ccc(Cl)cc1N1CCN(C(=O)CSc2nnc3n2C(C)(C)Cc2ccccc2-3)CC1 | 46.8 | 28.9 | -5.2 | -0.6 | 93.6* | 17.2
CC(C)(C)c1cc[n+](C2=C([O-])c3ccccc3C(=O)/C2=N\S(=O)(=O)c2ccccc2)cc1 | 29.0 | 13.3 | -8.4 | 0.0 | 82.4* | 1.7
CNc1nc(N)c([N+](=O)[O-])c(Nc2cccc(F)c2)n1 | 36.7 | -2.5 | -14.1 | 0.5 | 94.2* | 0.8
SMILES | Mdm2-MdmX inh | Jurkat NFkB inh | 697 NFkB inh | A1 inh | Beta cell apopt | NTR1 ag
CC(=O)c1cccc(NC(=O)c2cc(C(C)C)on2)c1 | -109.6 | -98.9 | -84.9 | -2.6 | -6.0 | 0.0
Cc1ccn2c(=O)nc(SCC(=O)c3ccc(Cl)cc3)nc2c1 | -26.1 | -25.3 | -52.2 | -0.8 | . | 4.6
CC1Nc2ccc(C(=O)NC3CCCCC3)cc2NC1=O (stereo not given) | 6.6 | 7.7 | 12.5 | -0.1 | -0.5 | 1.1
CC1(C)COC(c2cc([N+](=O)[O-])ccc2Cl)=N1 | -9.2 | 14.0 | 9.3 | 0.2 | -9.7 | 1.6
Cc1nnc2ccc(N3CCN(C(=O)c4ccccc4)CC3)nn12 | 0.0 | 2.8 | 3.0 | -0.4 | -13.0 | -1.2
Cc1ccc(N=Cc2c(C)[nH]n(-c3nc4ccccc4[nH]3)c2=O)cc1 | 29.8 | -2.5 | -8.0 | -9.2 | 91.9* | 0.9
O=C(O)COc1ccccc1/C=N/NC(=O)CSc1nc2ccccc2s1 | -17.2 | 3.2 | 2.9 | 1.6 | -5.6 | 1.6
Cc1ccc(S(=O)(=O)Nc2cc(Cl)c(O)c3ncccc23)cc1 | 39.8 | 12.3 | -30.4 | -0.4 | 109.7* | 1.9
Nn1c(SCC(=O)Nc2cccc(Br)c2)nnc1C1CC1 | 10.3 | 0.6 | 17.4 | -0.7 | -0.4 | -2.9
C/C(=N/NC(=O)c1cccs1)c1c(C)[nH]n(-c2nc3ccccc3s2)c1=O | 3.5 | -23.2 | -79.4 | -6.1 | 79.5* | -2.1
COc1ccc(S(=O)(=O)Nc2cc(Cl)ccc2-n2cncn2)cc1 | 8.8 | 4.1 | 8.1 | -0.6 | 7.7 | 2.6
Cc1ccc(C2=CC(c3ccc(N(C)C)cc3)n3nnnc3N2)cc1 (stereo not given) | -22.3 | 4.6 | -10.2 | -0.5 | 108.3* | -0.9
CC(C(=O)Nc1ccc2c(c1)OCO2)N1CCC(N2CCCCC2)CC1 (stereo not given) | 6.7 | -10.4 | 1.1 | 0.1 | -2.4 | 2.1
Nc1c(C(=O)Nc2ccc3c(c2)OCCO3)nnn1Cc1ccccc1Cl | -83.3 | -59.7 | -73.1 | -0.8 | 92.7* | 1.8
CCc1ncc(CN2CCCC(C(=O)Nc3ccc(-c4cscn4)cc3)C2)cn1 (stereo not given) | 14.1 | 5.9 | -9.4 | -0.1 | -3.7 | -0.8
CC(C)Oc1ccc(S(=O)(=O)N2CCCCC2)cc1NC(=O)CN1CCCC1c1cccs1 (stereo not given) | 34.6 | -3.8 | -3.8 | -0.5 | 92.0* | 1.0
COc1cccc(N2CC(NS(=O)(=O)c3ccc4ccccc4c3)CC2=O)c1 (stereo not given) | 17.2 | -1.7 | -7.8 | 0.1 | 3.0 | -0.2
